Molecules are shown by their SMILES. Inconclusive results are not listed. Calls of active or inactive are those of the source. Unless noted, calls follow the shape of the dose curve; as a rule, active = well fitted curve in the direction sought with a large enough effect; inconclusive = small, poorly fitted or top-dose-only effect, or another doubt; inactive = no such curve, though single readings can be large; an effect the other way counts as inactive or inconclusive.

Assay [1] in a line: NCATS anti-infectives library activity on HEK293 viability as a counter-qHTS vs the C. elegans viability qHTS (AID 1745854).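 Also: HEK293 cells exposed to compounds for 24 hr before the viability read; % is scaled to controls: 0 for no effect and ±100 for the full control effect.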 Put shortly: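 Cytotoxicity in human HEK293 cells is measured by ATP-dependent CellTiter-Glo luminescence following a 24 hr incubation with titrated library compounds at 37C. Top final concentration is 41.7 uM.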
The target of assay [2] is Glutathione peroxidase 1 (Homo sapiens) (UniProt P07203). The assay can be described thus: Primary qHTS Assay for Inhibitors of Recombinant Selenoprotein Glutathione Peroxidase 1 (GPX1) (AID 1845191). Also: nearly all actives have a fitted effect of over 65% in size. Put shortly:
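GR-coupled assay: compounds preincubated 30 min at room temperature with GPX1, then reaction started with CHP; final 10 nM GPX1, 1 mM GSH, 0.5 mM CHP, 0.5 mM NADPH, 100 nM GR, 0.01% BSA, pH 7.5 Tris buffer. NADPH fluorescence (340/450 nm) read at 0 and 15 min.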
(In general: qHTS replaces the single test concentration by a dilution series.)

Assay [3] concerns the target Phospholipid hydroperoxide glutathione peroxidase GPX4 (Homo sapiens) (UniProt P36969). As to the kind of experiment: Primary qHTS Assay for Inhibitors of Recombinant Selenoprotein Glutathione Peroxidase 4 (GPX4) (AID 1845192). Also: nearly all actives have a fitted effect of over 65% in size. The essentials:
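GR-coupled assay: recombinant GPX4 preincubated 30 min with compound at room temperature; final 200 nM GPX4, 1 mM GSH, 0.5 mM cumene hydroperoxide, 0.5 mM NADPH, 100 nM GR, 0.01% BSA, pH 7.5 Tris. NADPH fluorescence (340/450 nm) read at 0 and 15 min.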

A short description of assay [4]: Quantitative High-Throughput drug screen in 47 multiple myeloma cell lines against the NCATS MIPE library collection: FR4_PLB cell viability assay (AID 1918924; also: nearly all actives have a fitted effect of over 35% in size; also: potency is read from the fitted curve at half-maximal effect). The essentials: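 Inhibition of cell viability is measured here. Each line was plated at 500 cells per well, treated with MIPE 4.0 drugs, kept 48 hours at 37C, then assayed for ATP content by CellTiter-Glo luminescence.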

The nature of assay [5]: Quantitative High-Throughput drug screen in 47 multiple myeloma cell lines against the NCATS MIPE library collection: Delta47_JCRB cell viability assay (AID 1918925; also: nearly all actives have a fitted effect of over 45% in size; also: potency is read from the fitted curve at half-maximal effect). Put shortly:
(§1)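 Primary qHTS used for cherry-picking: cells at 500/well, library compounds for 48 h (37C, 5% CO2), luminescent ATP assay.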

A short description of assay [6]: Quantitative High-Throughput drug screen in 47 multiple myeloma cell lines against the NCATS MIPE library collection: EJM_DSMZ cell viability assay (AID 1918926; also: nearly all actives have a fitted effect of over 30% in size; also: potency is read from the fitted curve at half-maximal effect). Put shortly: as §1
Assay [7] in a line: Quantitative High-Throughput drug screen in 47 multiple myeloma cell lines against the NCATS MIPE library collection: AMO1_DSMZ cell viability assay (AID 1918927; also: nearly all actives have a fitted effect of over 30% in size; also: potency is read from the fitted curve at half-maximal effect). Put shortly:
as §1

Assay [8] in a line: NCATS anti-infectives library activity on the primary C. elegans qHTS viability assay (AID 1745855; calls by dose curve). Conditions: C. elegans worm area imaging, day 7; at 41.8 µM (top of the series). Put shortly: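 Viability is taken from GFP fluorescence of PE254-GFP-FLuc C. elegans imaged by laser cytometry over 7 days. Ten L1 worms per well grow at 21 °C on TOP10 E. coli capsules with titrated compound; levamisole marks toxicity.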

A short description of assay [9]: Viability counterscreen for antagonist of constitutive androstane receptor (CAR) against the NCATS DSHEA and TCM libraries (AID 1794837).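 Also: compound exposure lasted 24 h before viability reading; 0% is about no effect.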 Put shortly:
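HepG2-CYP2B6-hCAR cells (2,500/well) were allowed to attach for 5 h, then exposed to compounds with 48 uM CITCO for 24 h at 37C. Viability was read by CellTiter-Fluor fluorescence after 1 h.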
In general terms: The purpose of a counterscreen is to sort out artefacts and off-target activity.

Assay [10] can be described thus: Viability counterscreen for agonist of constitutive androstane receptor (CAR) against the NCATS DSHEA and TCM libraries (AID 1794838). Also: 0% is about no effect. Put shortly:
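HepG2-CYP2B6-hCAR cells (2,500/well) attached 5 h, then got compounds plus 0.75 uM PK11195 final. After 24 h at 37C, viability read by CellTiter-Fluor fluorescence (Ex/Em 405/540 nm).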

The nature of assay [11]: HepG2 viability counterscreen (readout 2: ATP content) against the NCATS DSHEA and TCM libraries (AID 1794840).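 Also: HepG2 cells exposed to substances for about 24 h; 0% is about no effect.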 The essentials:
(§2)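 HepG2 cells (1,000 cells/well) attached ~4 h, then treated ~24 h at 37C with substances. Protease activity read by GF-AFC (25 uM final, 30 min, Ex/Em 380/510 nm); ATP content then by CellTiter-Glo luminescence.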

Assay [12] is described as follows: HepG2 viability counterscreen (readout 1: protease activity) against the NCATS DSHEA and TCM libraries (AID 1794841).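 Also: cells exposed to compounds for about 24 h before the protease read; 0% is about no effect.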 Put shortly: as §2
Assay [13] addresses Nicotinamide N-methyltransferase (Homo sapiens) (UniProt P40261). As to the kind of experiment: Confirmatory Screen for Target Class Profiling of Small Molecule Inhibitors of Methyltransferases (AID 1745852). Conditions: MTase-Glo luminescence, SAH detection, recombinant enzyme; measured here: NNMT max response; stronger effect = lower value.
For assay [14], the target named is Phenylethanolamine N-methyltransferase (Homo sapiens) (UniProt P11086). The description is as above. The note with it: MTase-Glo luminescence, SAH detection, recombinant enzyme; measured here: PNMT max response; stronger effect = lower value.
The target in assay [15] is Luciferin 4-monooxygenase (Photinus pyralis) (UniProt P08659). As to the kind of experiment: Primary firefly luciferase (FLuc) qHTS assay for identification of artifact compounds. (AID 1845220). Also: nearly all actives have a fitted effect of over 60% in size. The note with it: outcome: dose series up to 54.1 µM. Put shortly:
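Titrated compounds were incubated 15 min at RT, protected from light, with luciferin and ATP at 10 uM; reaction started with 10 nM FLuc, luminescence imaged at 5 min, and concentration-response fitted by Hill equation.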

A short description of assay [16]: Primary fluorescence-based thiol-reactive (MSTI) qHTS assay for identification of artifact compounds. (AID 1845221).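 Also: thiol-reactive compounds lower the probe fluorescence signal; nearly all actives have a fitted effect of over 65% in size.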 The essentials:
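First, 4 uM MSTI in 2% DMSO/PBS pH 7.4 was dispensed; next, compounds were added; then plates sat 1 h at room temperature without light. Finally, emission at 598 nm was recorded.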

Assay [17] deals with Nanoluciferase (engineered Oplophorus gracilirostris luciferase). As to the kind of experiment: Primary Nanoluciferase (NLuc) qHTS assay for identification of artifact compounds. (AID 1845222).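 Also: NLuc secreted into diluted conditioned medium of S16 cells; 0% = DMSO and -100% = no enzyme.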 Put shortly: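 qHTS format, against NLuc in S16 cell-conditioned medium. Nano-Glo substrate 1:100 was added after 15 min at room temperature. Luminescence was taken after a further 5 min.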

Assay [18] addresses Metallo-beta-lactamase type 2 (Klebsiella pneumoniae) (UniProt C7C422). As to the kind of experiment: qHTS to identify inhibitors of the New Delhi Metallo-beta-lactamase (NDM): assay validation screen against the NCATS LOPAC Collection (AID 1794843).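 Also: nitrocefin turnover by NDM-1 measured as 485 nm absorbance at plateau; % is scaled to controls: 0 for no effect and ±100 for the full control effect.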 Put shortly: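 NDM-1 at 2 nM final in 50 mM HEPES pH 7.0, 1 uM ZnSO4, 0.01% Tween20, preincubated with LOPAC compounds pinned in DMSO; 50 uM nitrocefin (stock) added. Hydrolysis read as absorbance at 485 nm in the plateau phase.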

The target in assay [19] is Nuclear receptor subfamily 1 group I member 3 (Homo sapiens) (UniProt Q14994). The assay can be described thus: Primary qHTS for agonist of constitutive androstane receptor (CAR) against the NCATS DSHEA and TCM libraries (AID 1794839).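 Also: HepG2 cells expressing human CAR with a CYP2B6 reporter plus PK11195 antagonist; 0% is about no effect.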 Put shortly: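 HepG2-CYP2B6-hCAR cells (2,500/well) were attached for 5 h, then treated for 24 h at 37 °C with compounds plus 0.75 µM PK11195. Luciferase luminescence (ONE-Glo) was read, with CellTiter-Fluor viability (Ex/Em 405/540 nm).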
Nuclear receptor subfamily 1 group I member 3 (Homo sapiens), sequence (Q14994 whole entry, looked up): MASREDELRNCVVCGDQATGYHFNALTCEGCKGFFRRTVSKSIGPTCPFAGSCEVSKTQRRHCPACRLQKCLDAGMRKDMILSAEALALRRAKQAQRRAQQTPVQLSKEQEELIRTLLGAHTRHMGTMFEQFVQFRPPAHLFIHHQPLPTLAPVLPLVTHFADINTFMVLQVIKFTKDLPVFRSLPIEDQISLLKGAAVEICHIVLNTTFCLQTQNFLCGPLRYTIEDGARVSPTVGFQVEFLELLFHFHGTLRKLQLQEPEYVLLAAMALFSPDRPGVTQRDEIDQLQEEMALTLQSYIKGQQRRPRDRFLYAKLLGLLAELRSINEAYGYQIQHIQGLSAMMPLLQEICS

Glutathione peroxidase 1 (Homo sapiens), sequence (P07203 whole entry, looked up): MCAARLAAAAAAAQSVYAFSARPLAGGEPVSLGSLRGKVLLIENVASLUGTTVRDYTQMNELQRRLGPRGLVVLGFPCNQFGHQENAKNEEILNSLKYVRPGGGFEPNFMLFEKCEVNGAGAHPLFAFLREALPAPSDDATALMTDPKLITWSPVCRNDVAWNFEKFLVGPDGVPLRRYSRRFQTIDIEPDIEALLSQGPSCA
Metallo-beta-lactamase type 2 (Klebsiella pneumoniae), sequence (C7C422 whole entry, looked up): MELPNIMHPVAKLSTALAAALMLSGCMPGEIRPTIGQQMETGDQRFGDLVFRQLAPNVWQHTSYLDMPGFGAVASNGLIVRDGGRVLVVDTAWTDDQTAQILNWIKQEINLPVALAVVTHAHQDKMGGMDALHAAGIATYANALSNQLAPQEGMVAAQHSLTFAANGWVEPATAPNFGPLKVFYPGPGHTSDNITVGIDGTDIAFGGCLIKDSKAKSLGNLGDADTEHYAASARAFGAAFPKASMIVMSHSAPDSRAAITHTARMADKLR
Phospholipid hydroperoxide glutathione peroxidase GPX4 (Homo sapiens), sequence (P36969 whole entry, looked up): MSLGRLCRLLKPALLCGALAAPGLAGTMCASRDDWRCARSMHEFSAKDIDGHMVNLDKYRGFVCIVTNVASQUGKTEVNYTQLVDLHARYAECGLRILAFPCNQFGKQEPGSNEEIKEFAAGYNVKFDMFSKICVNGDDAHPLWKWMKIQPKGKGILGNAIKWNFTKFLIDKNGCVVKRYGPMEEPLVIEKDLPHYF
Nicotinamide N-methyltransferase (Homo sapiens), sequence (P40261 whole entry, looked up): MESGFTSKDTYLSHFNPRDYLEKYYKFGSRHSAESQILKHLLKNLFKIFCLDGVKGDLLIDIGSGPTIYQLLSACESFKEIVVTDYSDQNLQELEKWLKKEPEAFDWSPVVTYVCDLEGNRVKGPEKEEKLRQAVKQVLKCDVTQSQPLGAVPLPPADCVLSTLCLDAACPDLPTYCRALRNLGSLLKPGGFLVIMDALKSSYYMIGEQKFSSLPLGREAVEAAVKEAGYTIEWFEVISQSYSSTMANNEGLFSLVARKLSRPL
Phenylethanolamine N-methyltransferase (Homo sapiens), sequence (P11086 whole entry, looked up): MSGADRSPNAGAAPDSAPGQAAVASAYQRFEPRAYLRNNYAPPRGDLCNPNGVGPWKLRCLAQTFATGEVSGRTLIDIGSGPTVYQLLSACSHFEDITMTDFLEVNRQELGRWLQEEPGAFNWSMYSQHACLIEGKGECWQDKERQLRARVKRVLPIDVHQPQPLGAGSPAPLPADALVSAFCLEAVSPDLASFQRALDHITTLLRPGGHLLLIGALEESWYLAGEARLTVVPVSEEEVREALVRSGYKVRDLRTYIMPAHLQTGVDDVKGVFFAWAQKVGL

For `CC(=O)Oc1ccccc1C(=O)Nc1ncc([N+](=O)[O-])s1`, the Potency entry in [1], in assay [2] and in assay [3] was “inactive” each time. Besides, the Potency in assay [4] is 19.1 µM (active); in assay [5], 30.3 µM (active); in [6] it was 13.6 µM (active); in assay [7], 13.6 µM (active).

Turning to `O=C(N[C@H](CO)[C@H](O)c1ccc([N+](=O)[O-])cc1)C(Cl)Cl`, the Potency result in [1], in assay [2], in assay [3], in [5], in assay [6] and in [7] was “inactive” in each case.

Consider `COc1ccccc1OCC(O)COC(N)=O` (stereo not given), for which the Potency result in assay [1], in assay [2], in assay [3], in assay [5], in assay [6] and in assay [7] was “inactive” in each case. Further, the outcome in assay [8] was “inactive”.

Take `COc1ccc2cc3[n+](cc2c1OC)CCc1cc2c(cc1-3)OCO2`: the outcome in assay [9], in assay [10], in [11] and in assay [12] was “inactive” throughout. Further, the Potency result in assay [2] and in assay [3] was “inactive” each time. In addition, the values for the Potency in assay [4] and in assay [5] were 14.8 µM (active) and 5.26 µM (active), respectively.

On to `COc1cc2c(Nc3ccc(Br)cc3F)ncnc2cc1OCC1CCN(C)CC1`, for which the activity in assay [13] was -14.2%; in assay [14], -14.3%. The Potency result in assay [2], in assay [3] and in assay [16] was “inactive” in each case. Moreover, the outcome in [15] and in [17] was “inactive” each time. Also, the Potency in assay [6] was 23.5 µM (active).

For `Cc1ccc(S(=O)(=O)N[C@@H](Cc2ccccc2)C(=O)CCl)cc1`, in assay [18], the outcome is “inactive”. Besides, the Potency result in assay [2] and in [3] was “inactive” throughout. Further, the Potency is 20.9 µM (active) in [4], 5.26 µM (active) in assay [5], 16.6 µM (active) in [6] and 13.2 µM (active) in [7].

For `CC1=C(C(=O)O)N2C(=O)[C@@H](NC(=O)C(N)c3ccccc3)[C@H]2SC1` (stereo not given in full), the outcome in assay [18] was “inactive”. Further, the Potency result in assay [2], in assay [3], in assay [4], in assay [6] and in assay [7] was “inactive” throughout.

Take `NNC(=O)c1ccncc1`: the outcome in [9], in [10], in [19], in [11] and in [12] was “inactive” throughout. The Potency result in assay [2], in assay [3], in assay [5] and in assay [7] was “inactive” in each case.

With `COc1cc2ncnc(Nc3cccc(Cl)c3)c2cc1OC`, the activity is -29.1% in [13] and -45.8% in assay [14]. In addition, the outcome in assay [18], in [15] and in assay [17] was “inactive” each time. The Potency entry in assay [2], in assay [3] and in [16] was “inactive” each time. Further, the Potency in [4] is 26.4 µM (active); in assay [6], 0.0418 µM (active); in assay [7], 23.5 µM (active).

Regarding `Cc1ccnc2c1NC(=O)c1cccnc1N2C1CC1`, the Potency result in [1], in [2], in assay [3], in assay [4] and in assay [6] was “inactive” each time. Besides, the Potency in assay [5] was 20.9 µM (active).

In the case of `Cc1oc(=O)oc1CN1CCN(c2cc3c(cc2F)c(=O)c(C(=O)O)c2n3C(C)S2)CC1` (stereo not given), the Potency entry in assay [1], in [2], in assay [3], in [5] and in assay [7] was “inactive” each time.
